Measured potencies and affinities stand elsewhere.
Each compound was assayed against Protein S100-A4 (Homo sapiens) (UniProt P26447) (assay: S100A4-myosin IIA binding inhibitor potency, dose response, biochemical, fluorescence polarization, cherry-picked hits (AID 687001;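 further: 0% = DMSO neutral control wells and -100% = TFP positive control wells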)). Conditions: FP, S100A4/TAMRA-myosin IIA peptide binding; series mostly up to 11 µM; activity change, negative = inhibition: at the top concentration;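 active means signal-lowering compounds whose fitted half-maximal concentration is at or below twice the top tested dose in every run; inconclusive means runs disagree, flat 30 to 70% inhibition, or poor curve fit; inactive means the rest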.
Chain of Protein S100-A4 (Homo sapiens) (P26447 whole entry, looked up): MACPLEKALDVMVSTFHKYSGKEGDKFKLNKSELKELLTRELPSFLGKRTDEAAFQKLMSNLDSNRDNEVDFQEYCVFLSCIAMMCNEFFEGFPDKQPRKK

Activity change, negative = inhibition, inactive:
COc1ccc(Cl)cc1Cn1c(C)c(C(=O)NCc2ccc(C#N)cc2)sc1=O 3.83%
O=C(C[C@@H]1C[C@H]2c3cc(NS(=O)(=O)c4ccccc4)ccc3O[C@H]2[C@@H](CO)O1)N1CCOCC1 2.46%
CCCN(CC(=O)Nc1ccccc1C)C(=O)C1CC(=O)N(c2cccc(C)c2C)C1 (centres undefined) -1.18%
CC(=O)Nc1cccc(C(=O)NC2CCCc3c2cnn3-c2ccccc2F)c1 (centres undefined) -12.2% [at 5.6 µM]
COc1ccc(S(=O)(=O)N(C)C[C@H]2Oc3ncc(-c4ccncc4)cc3C(=O)N([C@@H](C)CO)C[C@H]2C)cc1 -1.69%
N#C[C@@H]1[C@H](c2ccccc2-c2cccc(F)c2)[C@@H](CO)N1C(=O)C1CC1 -2.63%
CON(C)S(=O)(=O)c1cccc(C(=O)Nc2cccc(S(=O)(=O)NC3=NCCCCC3)c2)c1 5.62%
C[C@@H]1CN([C@H](C)CO)C(=O)Cc2cc(NS(=O)(=O)c3ccccc3)ccc2O[C@@H]1CN(C)Cc1ccccc1 1.23%
O=C(COC(=O)CCCN1C(=O)c2cccc3cccc(c23)C1=O)NC1CCS(=O)(=O)C1 (centres undefined) -3.93%
CCn1c(=O)c2ccccc2n2c(SCC(N)=O)nnc12 -7.44%
CCOc1ccc(N2CC(C(=O)NNC(=O)c3ccc(Br)cc3)CC2=O)cc1 (centres undefined) 1.89%
O=C(NC1CCCC1)N1CCCCN2[C@@H](CO)[C@@H](c3ccc(-c4cccnc4)cc3)[C@@H]2C1 3.97%
Cc1ccc(NC(=O)COC(=O)c2ccccc2F)cc1S(=O)(=O)N1CCCCC1 5.19%
Cc1cccc(Nc2c3c(nc4ccccc24)CCC3)c1 -2.25%

Reference: PubChem BioAssay AID687001 (Broad Institute, 2013)
